# From PubChem BioAssay AID2401 (Southern Research Specialized Biocontainment Screening …, 2010)
# Screen size: about 2,200 compounds; about 530 (24%) were called active.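 How the source made its calls: active means inhibition above a set limit at one or more concentrations of the dose series; inactive means inhibition under that limit at every dose.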 These entries were drawn from the full list. Potency and affinity values are given separately.
# Experiment: S. Typhimurium nonspecific reporter signal inhibition – Salmonella Typhimurium, GFP fluorescence, counter-screen for PhoP regulon inhibitor project, dose response (AID 2401);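 further: S. typhimurium with Mg-insensitive nmpC-GFP reporter grown at 10 µM Mg2+; drop in reporter fluorescence reflects general culture growth inhibition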
# Settings: 4 h; series mostly up to 150 µM; inhibition: at the top concentration
row,SMILES,inhibition
1,CN(C(=O)/C=C/c1ccccc1)C1CCS(=O)(=O)C1 (stereo not given),-30.1% (inactive)
2,COc1ccccc1N1CCN(c2ccc(-c3ccccc3)nn2)CC1,-12.4% (inactive)
3,COc1cc(CNCc2ccccn2)ccc1OCC(=O)NC(C)(C)C,-7.95% (inactive)
4,Cc1ccc(NS(=O)(=O)c2ccccc2)c2c1CC(C)(C)O2,-20.3% (inactive)
5,Cc1cc(C)nc(N(C#N)C(C)C(=O)N(C)C)n1 (stereo not given),-20.3% (inactive)
6,Cc1cc2cc(CCNC(=O)c3cccs3)c(=O)[nH]c2cc1C,1.29% (inactive)
7,Cc1ccc(C(=O)Nc2ccccc2C(N)=O)o1,4.25% (inactive)
8,COc1cccc(Cn2cnc3c(NS(=O)(=O)c4cccc(Cl)c4Cl)c(C)c(C)cc32)c1,19.3% (inactive)
9,Cc1[nH]c2ccccc2c1C(=O)CN1CCSCC1,-12.8% (inactive)
10,CC(C)(C)c1ccc(NC(=O)COC(=O)c2ccc([N+](=O)[O-])s2)cc1,34% (inactive)
11,Cc1cc(=O)oc(C)c1C(=O)NCc1cccnc1,-5.26% (inactive)
12,Cc1nn(CCOc2ccccc2)c(=O)n1-c1ccc(F)cc1,-24.6% (inactive)
13,Cc1cccc(NC(=O)Cn2c(/C=C/c3ccccc3)nc3ccccc32)c1,-18% (inactive)
14,O=C(NCc1ccco1)c1c2c(nc3ccccc13)CCC2,-4.54% (inactive)
15,Cc1ccc(C(=O)NNc2c3ccccc3nc3ccccc23)cc1,-21.8% (inactive)
16,Cc1cccc(OCC(=O)NNc2c3ccccc3nc3ccccc23)c1,-23.7% (inactive)
17,Cc1ccc(CSCc2nc3ccccc3[nH]2)cc1,19.2% (inactive)
18,Cc1ccccc1NC(=O)c1sc2nc3c(c(-c4ccco4)c2c1N)CCC3,-7.73% (inactive)
19,Cn1c(-c2ccc3c(c2)OCO3)cnc1NCc1cccc(Cl)c1,1.41% (inactive)
20,CC(=O)c1c(C)n([O-])c2ccccc2[n+]1=O,26.2% (inactive)
21,COC(=O)c1sccc1NC(=O)C1C2C=CC(O2)C1C(=O)O (stereo not given),24.6% (inactive)
22,COC(=O)c1ccc2nc(C(F)(F)F)[nH]c2c1,3.54% (inactive)
23,N#CCCN(C(=O)CN1C(=O)NC2(CCCC2)C1=O)c1ccccc1F,-3.96% (inactive)

row,SMILES,inhibition
1,O=C1C(Nc2ccccc2)=C/C(=N/S(=O)(=O)c2cccs2)c2ccccc21,21.1% (inactive)
2,COc1cc(C=O)ccc1OCCCOc1ccccc1[N+](=O)[O-],4.63% (inactive)
3,Cc1snc(S(=O)(=O)/C(C#N)=N\Nc2ccccc2)c1C#N,-6.54% (inactive)
4,C(=Nc1ccc(Nc2ccccc2)cc1)c1ccc2ccccc2c1,-4.57% (inactive)
5,Cc1ccsc1C=Nc1ccc(O)cc1,-36.1% (inactive)
6,Cc1nnc(NC(=O)CSc2ncnc3scc(-c4ccccc4)c23)s1,-33.5% (inactive)
7,Cc1onc(-c2c(F)cccc2Cl)c1C(=O)Nc1cccc(Cn2cccn2)c1,-0.75% (inactive)
8,CCOc1ccc(NC(=O)CCC(=O)n2nc(C)cc2C)cc1,-4.16% (inactive)
9,COc1cc(OC)c(C(=O)Nc2ccc(S(=O)(=O)Nc3ncccn3)cc2)cc1OC,-24.9% (inactive)
10,COc1nccnc1NS(=O)(=O)c1ccc(NC(=S)NC(=O)c2cccnc2)cc1,-42.9% (inactive)
11,CCOC(=O)Cc1ccc2sc(-c3ccccc3)nc2c1,-22% (inactive)
12,Cc1ccc(-c2nc3ccccc3s2)cc1S(=O)(=O)N1CCCC1,-16.7% (inactive)
13,COc1ccc(C2=NOC(C(=O)Nc3ccc(C)cc3)C2)cc1OC (stereo not given),2.64% (inactive)
14,COc1cccc(C2CC(c3ccccc3OC)n3nc(N)nc3N2)c1 (stereo not given),-20.8% (inactive)
15,CCCc1cc(C(=O)NNC(=S)NC(C)c2ccccc2)cs1 (stereo not given),-35.7% (inactive)
16,Cc1ccc(-n2sc3ccccc3c2=O)cc1S(=O)(=O)N1CCCCC1,8.77% (inactive)
17,CCNC(=O)COC(=O)CCC(=O)c1cccs1,-7.69% (inactive)
18,FC(F)(F)c1cc(C(F)(F)F)c2ccc(Oc3ccccc3)nc2n1,9.05% (inactive)
19,O=C(Cc1ccccc1)NCc1ccc(F)cc1,-30.9% (inactive)
20,Fc1ccccc1COc1ccc(Br)cc1CNCc1ccncc1,1.55% (inactive)
21,O=C(Nc1ccc(S(=O)(=O)Nc2nccs2)cc1)c1cc(-c2ccccc2)nc2ccccc12,4.41% (inactive)
22,COc1ccc(C(C)=O)c2c(O)cccc12,4.56% (inactive)
23,CC1(C)CC(=O)C2=C(C1)OC1=C(C(=O)CC(C)(C)C1)C2c1ccc(O)cc1O,9.69% (inactive)

row,SMILES,inhibition
1,c1ccc(-n2cnc3cc(NCc4ccccn4)ccc32)cc1,-4.69% (inactive)
2,CCOC(=O)C1(S(=O)(=O)c2ccccc2)CCN(Cc2ccc(Cl)cc2)CC1,5.17% (inactive)
3,O=C(Nc1ccc2c(c1)oc1ccccc12)N1CCOCC1,-7.09% (inactive)
4,CCOc1ccccc1OCC(=O)Nc1ccc(S(=O)(=O)Nc2nc(C)cc(C)n2)cc1,-11.6% (inactive)
5,Cc1ccc(SC(c2ccc(C)cc2)C(Cn2cncn2)C(=O)c2ccccc2)cc1 (stereo not given),-15.4% (inactive)
6,CN(C)c1nc(N)nc(Cn2ccnc2)n1,-5.04% (inactive)
7,N/C(=N\OC(=O)c1cccs1)C1(c2ccc(Cl)cc2Cl)CC1,-14.9% (inactive)
8,COc1cc(C2Nc3cccc4cccc(c34)N2)cc(OC)c1O,23.9% (inactive)
9,COc1cccc(C2CC(=O)Nc3cc(OC)c(OC)c(OC)c32)c1OC (stereo not given),-6.54% (inactive)
10,C=CCc1ccccc1OCC(O)CN1CCN(CCN2C(=O)c3cccc4cccc(c34)C2=O)CC1 (stereo not given),1.41% (inactive)
11,C=C(C)Cn1c(CCn2c3ccccc3c3ccccc32)n[nH]c1=S,4.79% (inactive)
12,CN(C(=O)c1cccc(C#N)c1)c1nnc(-c2cnccn2)s1,1.99% (inactive)
13,Cn1c(CC(=O)Nc2ccc(Cl)c(Cl)c2)nnc1SCC(=O)Nc1nccs1,-37.2% (inactive)
14,Cc1cc2ncn(CC(O)COc3cccc(C(=O)O)c3)c2cc1C (stereo not given),-28.7% (inactive)
15,N#Cc1c(N)nc(SCC(=O)NC2CCCCC2)c(C#N)c1-c1ccc(Cl)cc1,-24.1% (inactive)
16,Fc1cccc(NCc2cn3ccccc3n2)c1,23.2% (inactive)
17,O=S(=O)(c1ccc(N2CCCC2c2nc3ccccc3s2)nc1)N1CCOCC1 (stereo not given),-14.8% (inactive)
18,Nc1nnc(Sc2ccc(Cl)cc2[N+](=O)[O-])s1,-0.98% (inactive)
19,C#CCn1cc(/C=N/Nc2nc3ccccc3[nH]2)c2ccccc21,31.1% (inactive)
20,C(=C\c1ccccc1)/C=N/Nc1nc2ccccc2[nH]1,19.1% (inactive)
21,CN(c1cccc(Cl)c1)S(=O)(=O)c1cccc(C(=O)Nc2nc3ccccc3[nH]2)c1,16.2% (inactive)
22,CCN(CC)c1ccc(/C=N/NC(=S)NCc2ccccc2)c(O)c1,9.66% (inactive)
23,COc1ccc(/C=C/c2nc3ccccc3n2Cc2ccccc2OC)cc1,-5.49% (inactive)

row,SMILES,inhibition
1,COc1ccccc1NC(=O)Cn1nnc(-c2ccccc2NC(=O)c2cccs2)n1,-10.7% (inactive)
2,COC(=O)CSc1nnc(-c2ccco2)n1Cc1ccco1,-13.6% (inactive)
3,Cc1cccc(-n2nc3c(c2NC(=O)c2ccco2)CSC3)c1C,-29.7% (inactive)
4,CCN(CC)CC(=O)Nc1nc(-c2ccc(Cl)cc2)cs1,-3.92% (inactive)
5,C/C(=N/Nc1nc(-c2ccc(Cl)cc2)cs1)c1cccs1,-20.6% (inactive)
6,O=C(C[n+]1cc(-c2ccccc2)n2c1CCCCC2)c1ccc(Cl)cc1,-22.6% (inactive)
7,COc1ccc(OC)c(NC(=S)NCCCN2CCOCC2)c1,-26.6% (inactive)
8,CN(CCNS(=O)(=O)c1ccc2c(c1)oc(=O)n2C)Cc1ccccc1,14.6% (inactive)
9,Cc1cc(C)c(C#N)c(SCC(O)CS(=O)(=O)Cc2ccccc2)n1 (stereo not given),-4.96% (inactive)
10,O=C(CSC1CCCCC1)Nc1ccccc1Br,-14.2% (inactive)
11,Cc1ccc(C(=O)Oc2ccc(C(=O)COC(=O)c3cnccn3)cc2)cc1,-20.6% (inactive)
12,O=C(NC1CCCCC1)C(c1ccncc1)N(Cc1ccccc1)C(=O)c1ccc(-c2ccccc2)[nH]1 (stereo not given),8.67% (inactive)
13,Clc1ccccc1OCCn1ccnc1,-11.3% (inactive)
14,Cc1ccc(C(=O)NCc2ccc(Cl)cc2)o1,15.7% (inactive)
15,S=C(Nc1ccc2snnc2c1)N1CCN(c2ccccn2)CC1,34.2% (inactive)
16,CC1CN(C(=O)CCc2ccccc2)C(C)CN1C(=O)CCc1ccccc1 (stereo not given),1.08% (inactive)
17,Cc1ccc(NC(=S)NC(NC(=O)c2ccco2)C(Cl)(Cl)Cl)cc1 (stereo not given),12.3% (inactive)
18,O=C(NC(NC(=S)Nc1ccc(Cl)cc1)C(Cl)(Cl)Cl)c1ccco1 (stereo not given),-30.7% (inactive)
19,O=c1c(Br)c(Br)cnn1-c1ccccc1,26.3% (inactive)
20,Clc1ccc(-c2csc3ncnc(N4CCc5ccccc5C4)c23)cc1,-19.2% (inactive)
21,CCOC(=O)c1sc2nccc(N(C)C)c2c1N=CNOCc1c(F)cccc1Cl,0.78% (inactive)
22,CCCCCn1c(C(C)NC(=O)CCC)nc2ccccc21 (stereo not given),4.48% (inactive)
23,Cc1ccc2cccnc2c1NC(=S)NC(=O)c1ccccc1,3.45% (inactive)

row,SMILES,inhibition
1,O=C(NC(c1ccc(Cl)cc1)c1c(O)ccc2ccccc12)c1ccccc1 (stereo not given),-14.6% (inactive)
2,O=C(Cc1ccccc1)NC1c2ccccc2-c2ccccc21,-12.7% (inactive)
3,O=C(CSc1nnc(-c2ccc(O)cc2)n1-c1ccccc1)CC(=O)Nc1ccccc1,15.1% (inactive)
4,O=C(OCC1COc2ccccc2O1)c1ccccc1F (stereo not given),-18.5% (inactive)
5,CC1=C(C(=O)OCC2CCCO2)C(c2cccc(C(F)(F)F)c2)C2=C(CC(c3ccco3)CC2=O)N1 (stereo not given),-25.9% (inactive)
6,O=S(=O)(Nc1ccc(Cc2ccncc2)cc1)c1ccc(Br)s1,-31.1% (inactive)
7,Cn1ncc(N=Cc2ccccc2O)c1C(=O)Nc1ccccc1,8.45% (inactive)
8,N#CC1=C(N)Oc2c(O)cc3ccccc3c2C1c1ccsc1 (stereo not given),-14.3% (inactive)
9,O=C(CSCc1ccccc1)Nc1ccc2c(c1)OCO2,-7.93% (inactive)
10,CCOc1cc(CNn2cnnc2)ccc1OCC(=O)NC1CCCCC1,-8.61% (inactive)
11,O=C(CCCNS(=O)(=O)c1ccccc1)NCc1ccco1,-22.5% (inactive)
12,Cc1ccc(C(=O)Nc2ccc3c(c2)OCO3)o1,18.3% (inactive)
13,Clc1ccc(C[n+]2cc(-c3ccc(Cl)cc3)n3c2CCC3)cc1,36.7% (inactive)
14,Clc1ccc(-c2cnc3n2CCC3)cc1,15% (inactive)
15,COC(=O)Cc1c(O)ccn(Cc2ccc(F)cc2)c1=O,-29.4% (inactive)
16,O=C(O)Cn1cc(C(=O)c2ccco2)c2ccccc21,2.21% (inactive)
17,CCn1cc(C(=O)O)c(=O)c2cc(OC)ccc21,32.4% (inactive)
18,O=C(Nc1ccc(NC(=O)C23CC4CC(CC(C4)C2)C3)cn1)c1ccco1,-21.7% (inactive)
19,Oc1ccc(-c2n[nH]c(=S)n2-c2ccc3c(c2)OCCO3)c(O)c1,-14.8% (inactive)
20,Nn1c(COc2cccc(Br)c2)nnc1SCC(=O)N1CCc2ccccc2C1,-13.3% (inactive)
21,c1ccc2c(C3=NNC(=NC4CC4)SC3)c[nH]c2c1,13.1% (inactive)
22,O=C(Nc1cnn(Cc2ccc(Cl)cc2Cl)c1)c1noc2c1CCCC2,-3.26% (inactive)
23,CC(=O)c1c(N2CCN(C(=O)C3CCCO3)CC2)nc(=S)n(-c2ccccc2)c1C (stereo not given),-21.4% (inactive)
